Activity calls are given as the source filed them. The calls were made as follows: active = hit-call score of the fitted dose curve at least 0.9, where 1 is the maximum; inactive = score below 0.9.

A short description of the experiment: ATG_CRE_CIS: Attagene CIS-FACTORIAL HepG2 Assay for human cAMP Responsive Element (CRE) binding protein 3 (AID 2282926). As to conditions: HepG2 CRE cis-reporter, Attagene multiplexed mRNA; actives raise or lower the signal. The protocol: ATG_CIS is a cell-based, multiplexed-readout assay that uses HepG2, a human liver cell line, with measurements taken at 24 hours after chemical dosing in a 24-well plate.ATG_CRE_CIS is one of 52 assay component(s) measured or calculated from the ATG_CIS assay. It is designed to make measurements of mRNA induction, a form of inducible reporter, as detected with fluorescence intensity signals by Reverse transcription polymerase chain reaction (RT-PCR) and Capillary electrophoresis technology.Data from the assay component ATG_CRE_CIS was analyzed into 1 assay endpoint. This assay endpoint, ATG_CRE_CIS, was analyzed with bidirectional fitting relative to DMSO as the negative control and baseline of activity. Using a type of inducible reporter, measures of mRNA for gain or loss-of-signal activity can be used to understand the reporter gene at the transcription factor-level as they relate to the gene CREB3. Furthermore, this assay endpoint can be referred to as a primary readout, because this assay has produced multiple assay endpoints where this one serves a reporter gene function. To generalize the intended target to other relatable targets, this assay endpoint is annotated to the dna binding intended target family, where the subfamily is basic leucine zipper.
Human liver HepG2 cells are transiently transfected with multiple reporter transcription units (MRTUs) in 6-well plates using FuGene 6 reagent (Roche; 3 ml FuGene/1 mg DNA). The MRTU constructs are regulated by a cis-regulating element (promoter). […] A major difference between the CIS and TRANS system is that in CIS activities of endogenous TFs are measured, whereas the TRANS assay evaluates changes in activities of exogenous, chimeric NR-Gal4 proteins. […] At the end of 24 hour incubation, total RNA was isolated using TriZol reagent (Invitrogen). The isolated RNA is then reverse-transcribed using oligo(dT) primer and Mo-MLV reverse transcriptase (Invitrogen) with DNAse I (Ambion) treatment for 30 min. The one-tenth of the produced cDNA was amplified by PCR using Taq DNA polymerase (Invitrogen) and two reporter sequence-specific primers. The PCR products were fluorescently labeled by primer extension with 6-arboxyfluorescein (6-FAM) 5'-labeled reporter sequence-specific primer (2 min at 95 C, 20 s at 68 C and 10 min at 72 C) and these products were digested with 5U of HpaI (New England Biolabs) for 2h at 37 C. The fragments were purified using Qiaquick PCR columns (Qiagen), analyzed on an ABI 3130xL genetic analyzer (Applied Biosystems) with peak positions identified by using a set of X-rhodamine (ROX)-labeled MapMarker1000 molecular weight standards (BioVentures). The raw capillary electrophoresis data was processed using Attagraph software (Attagene).
Take `CCC1(C)C(=O)N(Cl)C(=O)N1Cl` (stereo not given): the AC50 is 27.6 µM (active).

With `C=CCNCC=C`, the outcome was inactive.

As for `Cc1ccc(C)c(OCCCC(C)(C)C(=O)O)c1`, the result was inactive.

For `[Cl][Sc]([Cl])[Cl]`, the compound was classed as inactive.

`c1ccc(-c2nc3ccccc3[nH]2)cc1`: the compound was called inactive.

Take `C=C(C)OC(C)=O`: the compound was called inactive.

`CCCC(CC)c1ccccc1` (stereo not given): the result was inactive.

On to `C=CCOC(=O)c1ccc(C(=O)OCC=C)c(C(=O)OCC=C)c1`, for which the result was inactive.

Turning to `CCNc1nc(NC(C)(C)C)nc(OC)n1`, the compound was called inactive.

Take `CCOC(=O)CC(=O)c1ccccc1`: the result was inactive.

Consider `Cc1cc(C)n(CO)n1`, for which the compound was classed as inactive.

For `CCCCC(C=O)CC` (stereo not given), the result was inactive.

As to `CCCCCCCCCCCCc1ccc(O)cc1`, the compound was classed as inactive.

As for `CC(C)C(=O)OCCOc1ccccc1`, the result was inactive.

Regarding `C=CC(C)(O)CC/C=C(\C)CC` (stereo not given), the outcome was inactive.

Consider `CCCCC(CC)COC(=O)/C=C/c1ccc(OC)cc1` (stereo not given), for which the outcome was inactive.

With `O=S(=O)(O)c1ccc(N=Nc2c(O)ccc3ccccc23)cc1`, the result was inactive.

With `CC(C)=CCl`, the outcome was inactive.

Turning to `CC(=O)OC1CCCCC1C(C)(C)C` (stereo not given), the compound was classed as inactive.

As for `CC(C)(CO)C(O)C(=O)NCCCO` (stereo not given), the outcome was inactive.

For the compound `CN(C)Cc1cc(CN(C)C)c(O)c(CN(C)C)c1`, the call was inactive.

On to `CC1=CC=C(C(C)C)CC1`, for which the compound was classed as inactive.

Regarding `CC1(C)C(=O)N(CO)C(=O)N1CO`, the call was inactive.

For the compound `CC(C)=NNC(N)=S`, the call was inactive.

`CC1OC(=O)C(C)OC1=O` (stereo not given): the compound was classed as inactive.

Regarding `Oc1ccc(-c2ccccc2)c(Cl)c1`, the AC50 was 33.4 µM (active).

Regarding `O=C1CCCCCCCCCCCN1`, the outcome was inactive.

As for `CCOC(=O)[C@H](O)[C@@H](O)C(=O)OCC`, the result was inactive.

For the compound `CC1C(C)(C)C2=C(C(=O)CCC2)C1(C)C` (stereo not given), the result was inactive.

Regarding `C[N+](C)(C)CCCNS(=O)(=O)C(F)(F)C(F)(F)C(F)(F)C(F)(F)C(F)(F)C(F)(F)C(F)(F)C(F)(F)F`, the result was inactive.

Take `O=C(O)C1CCC(C(=O)O)CC1` (stereo not given): the call was inactive.

Regarding `CCCCOC(=O)CCC(C)=O`, the call was inactive.

Regarding `Nc1ccc(C(=O)OCCCOC(=O)c2ccc(N)cc2)cc1`, the call was inactive.

Turning to `CCc1cccc(C)c1N`, the call was inactive.

Regarding `CC(C)(C)C1CCC(=O)CC1`, the result was inactive.

With `CCCCOCCOC(=O)COc1ccc(Cl)cc1Cl`, the outcome was inactive.

Regarding `CC/C=C\CCOC(=O)c1ccccc1O`, the call was inactive.

With `Fc1ccc(Br)cc1`, the compound was called inactive.

Consider `CC1(C)[C@@H]2CC[C@@]1(C)C(=O)C2`, for which the compound was called inactive.

`CC(=O)OCC=C(C)C`: the compound was classed as inactive.

As a reminder, the AC50 is the concentration at which the activity in the assay is half-maximal.

The record behind these values is PubChem BioAssay (EPA / NIEHS).
